Source: PubChem BioAssay (National Center for Advancing Translational Sciences (NCATS))
HT1080NT lethal = kills 2HG-producing HT-1080-NT fibrosarcoma cells. HT-1080-NT fibrosarcoma viability, CellTiter-Glo ATP luminescence, 48 h. Potency, µM (doses to about 46.1 µM), hits mostly cytotoxic. 360,000 tested, 1.6% active. AID 686970;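 note: NT is the 2HG producing partner of a matched IDH1 knockdown line; nearly all actives have a fitted effect of over 55% in size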
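Fibrosarcoma NT cells, 750 per well in 5% FBS RPMI, were exposed to compound for 48 hours. Viability: CellTiter-Glo luminescence.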
HT1080 IDH1KD tx = HT-1080 IDH1 knockdown cell toxicity (counter line); HT-1080 IDH1 knockdown viability, ATP luminescence, 48 h; Potency, µM (titrated, usually from 46.1 µM), hits mostly cytotoxic; 360,000 tested, 2% active; AID 686971
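Knockdown cells (IDH1KD HT-1080) received compounds 2 h after plating at 750 cells/well and were kept 48 h at 37 °C in 5% FBS RPMI. A CellTiter-Glo luminescence read gave % activity for curve fitting.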
DT40 TDP1 no CPT = qHTS for Inhibitors of human tyrosyl-DNA phosphodiesterase 1 (TDP1): qHTS in cells in absence of CPT | Potency, µM (series often up to 46.2 µM), most hits filed as inhibitors | 420,000 tested, 15% active | AID 686978, 2013 | DT40 Tdp1-/- hTDP1 cells, no CPT, ATP luminescence, 48 h; note: nearly all actives have a fitted effect of over 55% in size
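Luminescent ATP content (CellTiter-Glo) served as the growth readout. Knockout chicken DT40 cells expressing human TDP1 were exposed to compounds without camptothecin for a minimum 48 hr at 37 °C.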
ELG1 DNA repair = blocks ELG1-dependent DNA repair in HEK293T cells. HEK293T ELG1-luciferase reporter, luminescence, 16 h; DNA damage induced by 5-fluorouridine. Potency, µM (titrated, usually from 46.1 µM), usual class: inhibitors. 330,000 tested, 2.3% active. AID 504467; note: nearly all actives have a fitted effect of over 55% in size
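Reporter activity after DNA damage by 5-fluorouridine is monitored. Compound-treated cells incubate 16 hr at 37 °C, then ONE-Glo is added for 30 min before luminescence reading.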
IL-1B inflam inh = inflammasome signaling inhibition, IL-1 beta readout; AID 743279; activity change, % at 57.5 µM; 360,000 tested, 4.7% active; THP-1 LPS/ATP IL-1B secretion, AlphaLISA, 16 h; stronger effect = lower value; in the data active = activity change below about -50%; inconclusive = mostly about -30% to -49%
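THP-1 cells pretreated 1 hr with compounds (up to 57.5 uM final), then stimulated with LPS (250 ng/mL final) plus ATP (1.25 mM final); secreted IL-1B measured by AlphaLISA after 16 hr, decreased signal indicating inhibition.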
DT40 TDP1 CPT = growth inhibition of DT40 Tdp1-/-;hTDP1 cells with camptothecin (screen for TDP1 inhibitors); chicken DT40 Tdp1-/-;hTDP1 cells + 20 nM CPT, ATP luminescence, 48 h; Potency, µM (titrated, usually from 46.2 µM), hits mostly inhibitors; 420,000 tested, 12% active; AID 686979; note: nearly all actives have a fitted effect of over 55% in size
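Cell growth measured by CellTiter-Glo luminescence after a minimum 48 h, 37 C compound exposure with 20 nM CPT in Tdp1-knockout DT40 cells stably expressing hTDP1, seeded 400/well; qHTS titration format.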
A number is an active result; - = inactive; ? = inconclusive; . = no result shown. Most compounds without a hit are left out; they make up all but 19% or so of the library. Unless noted, calls come from the whole dose curve; as a rule, active = well fitted curve in the direction sought with a large enough effect; inconclusive = small, poorly fitted or top-dose-only effect, or another doubt; inactive = no such curve, though single readings can be large; an effect the other way counts as inactive or inconclusive.

SMILES | HT1080NT lethal | HT1080 IDH1KD tx | DT40 TDP1 no CPT | ELG1 DNA repair | IL-1B inflam inh | DT40 TDP1 CPT
Cc1cccc(NC(=O)CCN2CCN(c3ccccc3F)CC2)c1 | . | . | ? | . | . | -
CN(C)S(=O)(=O)c1cccc(NC(=S)NNC(=O)c2cc3ccccc3cc2O)c1 | ? | ? | ? | - | - | ?
CN(C)CCCNC(=O)OC1CC2CC1[C@H]1CCCCN1C2=O (some centres undefined) | - | - | - | . | - | -
CCC(=O)Nc1ccc(-c2csc(NNC(C)=O)n2)cc1 | - | - | - | - | - | -
O=C(O)Cc1cc2ccccc2nc1C(=O)O | . | . | - | . | . | -
COc1ccc(CCNC(=O)C(=O)NCC2CCCO2)cc1 (centres undefined) | - | - | - | - | - | -
O=c1[nH]c2ccccc2c(O)c1-[n+]1ccccc1 | - | - | - | - | - | -
O=C(C=Cc1cccnc1)c1ccccc1 | ? | 18µM | 5.8µM | . | -106 | 5.8µM
CCOC(=O)NC1(NCc2ccccc2)Oc2ccccc2O1 | ? | ? | 21µM | - | - | ?
CCOc1[nH]n(-c2ccccc2)c(=O)c1C=Nc1ccc(C)cc1 | - | - | - | - | - | ?
CCO[C@@H]1OC(C(=O)N2CCN(Cc3ccc4c(c3)OCO4)CC2)=C[C@H](C2CCCCC2)[C@H]1CCCO | - | - | ? | ? | -60 | 21µM
O=C(Cn1cc(Cl)c([N+](=O)[O-])n1)NCCC1=CCCCC1 | - | - | - | - | - | -
OCC[C@@H]1NCc2cc(CO)cc(-c3ccccc3)c21 | - | - | 18µM | . | ? | 21µM
Cc1nc(N2CCC(C)CC2)c2oc3ccccc3c2n1 | ? | ? | ? | 21µM | - | ?
CC1=C(C(=O)N(C)C)CC(CC(=O)NCc2ccco2)C(=O)N1Cc1ccccc1 (centres undefined) | - | - | - | . | - | -
COc1cc(/C=C/CNC[C@H]2O[C@@H](n3cnc4c(N)ncnc43)[C@H](O)[C@@H]2O)ccc1O | - | - | 13µM | . | - | -
CC(C)CN(C(=O)COC(=O)CCC(=O)c1ccc(F)cc1)c1c(N)n(Cc2ccccc2)c(=O)[nH]c1=O | - | - | - | - | - | -
Cc1ccc(C)c(OCc2cc(C(=O)NC3CCOC(C)(C)C3)no2)c1 (centres undefined) | - | - | - | ? | - | -
CCOC(=O)Cn1ccc(NC(=O)c2ccc3c(c2)OCO3)n1 | - | - | ? | - | -95 | ?
O=C(CCC1N=C2c3ccccc3N=C(SCC(=O)Nc3ccccc3F)N2C1=O)NCc1cccs1 (centres undefined) | . | . | - | . | . | -
Cc1ccc(CCNC(=O)C(NS(=O)(=O)c2ccc3c(c2)oc(=O)n3C)C(C)C)cc1 (centres undefined) | . | . | - | . | . | -
COc1ccc(Br)cc1C1Nc2cccc3cccc(c23)N1 | - | - | ? | - | - | ?
CCc1ccc2[nH]c(=O)c(CN(CC3CCCO3)C(=S)NCc3ccco3)cc2c1 (centres undefined) | - | - | ? | 18µM | ? | 21µM
COc1ccc(C(=O)N2CCN(CC(=O)N3CCOCC3)CC2)cc1 | - | - | - | - | - | -
CC(C)N1CCCC(C)(C(=O)Nc2cccc(Oc3ccccc3)c2)C1 (centres undefined) | - | - | 13µM | . | - | ?
SMILES | HT1080NT lethal | HT1080 IDH1KD tx | DT40 TDP1 no CPT | ELG1 DNA repair | IL-1B inflam inh | DT40 TDP1 CPT
CCOc1cc(C(=O)Nc2cc3c(cc2N2CCCC2)n(C)c(=O)c(=O)n3C)cc(OCC)c1OCC | . | . | - | . | . | -
COc1ccc(C2/C=C\CNCC(=O)N2Cc2ccc(F)cc2)cc1 (centres undefined) | - | - | - | - | - | -
Cc1ccc(-c2cc(C(F)F)n3ncc(C(=O)N4CCN(c5cccc(C)c5C)CC4)c3n2)cc1 | - | - | 18µM | . | - | ?
CCc1ccc(C(=O)NNc2ccccc2F)cc1 | ? | ? | - | ? | ? | -
COC(=O)c1sccc1NC(=O)Nc1ccc(F)cc1F | - | - | - | ? | - | -
COc1cc(CNC(=O)c2ccc3nc(Cc4ccccc4)oc3c2)cc(OC)c1OC | . | . | 2.59µM | . | . | 6.51µM
COc1ccc(NC(=O)c2ccc(S(=O)(=O)N(C)c3ccccc3)cc2)cc1S(=O)(=O)N1CCOCC1 | ? | ? | 15µM | . | - | 23µM
OC(CNC1CCCCC1)CON=C1CCSc2c(Cl)cccc21 (centres undefined) | - | ? | 8.2µM | . | ? | 23µM
CC1(C)C(OC(=O)CCC(=O)O)CC[C@]2(C)C1CC[C@@]1(C)C2C(=O)C=C2[C@@H]3C[C@@](C)(C(=O)O)CC[C@]3(C)CCC21C (some centres undefined) | . | . | - | . | . | -
O=C(CN1N=C(c2ccc(Cl)cc2)CCC1=O)NCc1ccc(F)cc1 | . | . | ? | . | . | -
CC(C)(C)c1cc(NCCCn2ccnc2)n2ncc(-c3ccccc3)c2n1 | 18µM | 16µM | ? | ? | -97 | -
Cc1cc(C)cc(Oc2ccccc2/C=N\O)c1 | - | - | - | - | - | -
Cn1c(=O)c(=O)n(C)c2cc(S(=O)(=O)NCc3ccc(Cl)cc3)ccc21 | - | - | ? | - | - | 16µM
COc1cccc(C(c2nnnn2Cc2ccco2)N2CCN(Cc3ccccc3)CC2)c1OC (centres undefined) | - | - | - | - | - | ?
COc1ccc(CNC(=O)C[C@H]2C[C@H](C(=O)N(C(C)C)C(C)C)[C@@]3(C)c4[nH]c5ccc(Cl)cc5c4CCN3C2=O)cc1OC | - | - | 18µM | ? | - | 18µM
CCc1ccc(NC(=O)CC2C(=O)N(c3ccc(C)cc3)C(=O)N2CCc2ccncc2)cc1 (centres undefined) | - | - | 23µM | ? | - | ?
C=C(C(=O)c1ccccc1)C(CC(=O)c1ccccc1)c1ccccc1 (centres undefined) | ? | 12µM | 4.6µM | 13µM | -95 | 4.6µM
Cc1ccc(NC(=O)Cn2c(=O)n(CCCCC(=O)NCc3ccccc3Cl)c(=O)c3ccccc32)cc1 | . | . | 23µM | . | . | ?
COCCn1c(=O)c(-c2cccs2)nc2cnc(Oc3ccccc3)nc21 | . | . | - | . | . | ?
O=C1C(N2CCOCC2)=C(n2nnc3ccccc32)C(=O)c2ccccc21 | 12µM | 16µM | 3.3µM | 2.6µM | -78 | 2.3µM
CCCCN(C)c1c(C)nc2ccc(C(=O)Nc3cc(-c4ccccc4)ccc3OC)cn12 | ? | ? | 16.4µM | . | ? | 13µM
Cc1ccc(NC(=O)c2cnn3c2NC(c2ccccc2)=CC3c2ccccc2)cc1 (centres undefined) | . | . | ? | . | . | 10µM
